The list is not random: actives were taken first. Their share in the collection is about 3.7%.
tim10-1 inh = growth inhibitors of tim10-1 mutant yeast; S. cerevisiae tim10-1 ts strain growth, BacTiter-Glo, 24 h; inhibition, % at 20 µM; 2.2% of 330,000 active;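 active = inhibition of at least 40%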;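 note: mutant grown at 25 °C; 0% = DMSO wells with yeast and 100% = wells holding no yeast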
PfHsp90 set2 = inhibits growth of yeast expressing Plasmodium falciparum Hsp90 | inhibition, % at 9.4 µM | AID 504621 | 0.32% of 310,000 active | S. cerevisiae expressing PfHsp90, BacTiter-Glo ATP, 48 h; yeast lacking PDR1 and PDR3 efflux regulators;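 active = every replicate shows inhibition above about 80%, whatever the replicate mean, limit read from the data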;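 note: 0% = DMSO neutral controls and 100% = 20 µM radicicol positive controls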
tim23-1 inh = growth inhibitors of tim23-1 mutant yeast; S. cerevisiae tim23-1 growth, BacTiter-Glo luminescence, 24 h; 1.3% of 330,000 active; inhibition, % at 20 µM;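 active = growth inhibition of the mutant yeast at or above 50%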;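 note: temperature-sensitive mutant grown at 25 °C; plate controls were DMSO-treated mutant yeast for no effect and medium wells lacking yeast for full effect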
NLRP3 yeast inh = inhibitors of NALP3 inflammasome in yeast; inhibition, % at 10 µM; Yeast reconstituted NLRP3/ASC/caspase-1, beta-gal luminescence, 24 h; 0.39% of 330,000 active;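 active = inhibition of 50% or more; inactive = inhibition below 50%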;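 note: plate controls were induced DMSO wells for no effect and uninduced yeast grown without galactose for full effect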
TIM10 inh = inhibits growth of TIM10 yeast strain. inhibition, % at 10 µM. AID 463195. 1.4% of 330,000 active. S. cerevisiae TIM10 strain growth, BacTiter-Glo luminescence, 24 h;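 active = inhibition of 40% or more at the single tested concentration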;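 note: wild-type TIM10 isogenic control strain grown at permissive 25 °C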
TIM10 conf = confirmation of TIM10 yeast growth inhibitors | 63% of 4,600 active | shares compounds with TIM10 inh | inhibition, % at 10 µM | S. cerevisiae tim10 strain growth, BacTiter-Glo luminescence, 24 h;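 active = inhibition of yeast growth at or above a set limit in either of two replicates at 10 µM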;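 note: this counterscreen used the strain with wild-type TIM10; 0% = yeast with DMSO and 100% = medium wells lacking yeast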
Starred values were filed as active, the others as inactive; · = no result given.

SMILES | tim10-1 inh | PfHsp90 set2 | tim23-1 inh | NLRP3 yeast inh | TIM10 inh | TIM10 conf
Cc1cccc(C(=O)NNC(=O)C23CC4CC(CC(C4)C2)C3)c1O | 4 | 0 | 28 | 28 | 49* | 46*
CC(C)CCNC(=O)c1ccc(C2SCC(=O)N2Cc2ccco2)cc1 (stereo not drawn) | 26 | 5 | 6 | 11 | 54* | 2
COc1ccccc1Nc1nc(Cl)nc(NC(C)(C)C)n1 | 33 | -33 | 18 | -29 | 42* | 23
CCOC(=O)c1sc2nc(CSc3ccccc3)nc(N3CCCN(C)CC3)c2c1C | 0 | 18 | 4 | 40 | 41* | 30
CCN(CC)S(=O)(=O)c1cc(NC(=O)C(CC(C)C)NC(N)=O)ccc1C (stereo not drawn) | -1 | · | 16 | -4 | -1 | ·
O=C(N/N=C/c1sc(=O)n(-c2ccccc2)c1Cl)c1ccccc1 | 31 | 10 | 48 | 6 | 42* | 22
Cc1ccc(S(=O)(=O)N(C)C[C@H]2Oc3ccc(NC(=O)Nc4c(C)noc4C)cc3CC(=O)N([C@@H](C)CO)C[C@@H]2C)cc1 | 4 | -5 | -5 | 17 | 11 | ·
N/C(=N\OC(=O)c1cccc(Br)c1)c1ccccn1 | 33 | 20 | 47 | 30 | 59* | 42*
N/C(=N\OC(=O)c1ccc2c(c1)OCO2)c1ccncc1 | 13 | 5 | -1 | -7 | -5 | ·
CCOC(=O)C1=C(C)NC(=S)N(C(C)=O)C1c1ccc(Cl)cc1 (stereo not drawn) | 25 | -12 | 47 | 19 | 42* | 42*
CCOC(=O)c1cnc2ccc(OCC)cc2c1NCc1ccccc1 | 20 | -26 | 43 | 6 | 18 | ·
C/C=C/C=[N+](\[O-])C(C)/C(=N/O)c1ccc(F)cc1 (stereo not drawn) | 2 | · | 3 | 4 | -4 | ·
Cc1ccc(C(=O)Oc2ccc(C(=O)COC(=O)C3CC(=O)N(Cc4ccco4)C3)cc2)cc1 (stereo not drawn) | 40 | · | 21 | 6 | 41* | 13
Cc1ccc(/C=N/NC(=O)NN(C)c2ncc(C(F)(F)F)cc2Cl)cc1 | 29 | · | 19 | 25 | 41* | 45*
CCOC(=O)CCS(=O)(=O)c1nc(-c2ccccc2)cc(C(F)(F)F)n1 | 18 | 3 | 21 | 42 | 52* | 58*
COc1ccc(-c2noc(-c3ccccc3C(=O)NCC3CCCO3)n2)cc1 (stereo not drawn) | -7 | -7 | 21 | 26 | 6 | ·
CC1(C)CC2CC(C)(CN2S(=O)(=O)c2ccc(N)cc2)C1 (stereo not drawn) | 39 | 33 | 40 | -7 | 54* | 28
CC(=O)/C(=N/Nc1ccccc1[N+](=O)[O-])N1CCCc2ccccc21 | 9 | · | 19 | 30 | 18 | ·
c1cnc(SCCOc2ccc3c(c2)CCC3)nc1 | 24 | 11 | 8 | 22 | -7 | ·
Cc1ccccc1NC(=O)c1cc(S(=O)(=O)N2CCOCC2)cn1C | -14 | 26 | 4 | 0 | -5 | ·
O=C1[C@H]2C(c3ccccc3)=NN(c3ccccc3)[C@H]2C(=O)N1c1ccccc1 | 37 | 7 | 44 | 2 | 49* | 46*
c1ccc(-c2nc(N3CCCCCC3)nc(-n3ccnc3)n2)cc1 | 16 | -23 | 17 | -4 | 48* | 28
O=C(Nc1ccc(NC(=O)c2cccs2)cn1)c1ccccc1 | -17 | 13 | 19 | 25 | 42* | 30*
Cc1cccc(NC(=S)N/N=C/c2ccc([N+](=O)[O-])s2)c1 | 26 | 100* | 24 | 35 | 58* | 34*
CC(=O)N/N=C/c1ccccc1OCCOc1cccc(C)c1 | 10 | -11 | 49 | 17 | 47* | 34*
SMILES | tim10-1 inh | PfHsp90 set2 | tim23-1 inh | NLRP3 yeast inh | TIM10 inh | TIM10 conf
c1ccc(-c2csc(Nc3cccnc3)n2)cc1 | 27 | -2 | 27 | 17 | 42* | 20
COc1ccc(OC)c(NC(=S)NCCC(c2ccccc2)c2ccccc2)c1 | 30 | -39 | 11 | 11 | 46* | 14
COc1ccc(C2C(=O)c3ccccc3C2=O)cc1OC | 7 | -5 | 7 | 2 | 13 | ·
Cc1cccc(NC(=S)Nc2cccc(C(F)(F)F)c2)n1 | 20 | -35 | 35 | 18 | 8 | ·
Cc1ccccc1NC(=O)N1CCC(NC(=O)C2CCCCC2)CC1 | 9 | 33 | 2 | 12 | -14 | ·
O=S(=O)(c1ccccc1)c1cnn(-c2ccccc2)c1-c1ccc(F)cc1 | 33 | -17 | 30 | 1 | 20 | ·
CC1(C)CC2CC(C)(CN2S(=O)(=O)c2cccc(C(N)=O)c2)C1 (stereo not drawn) | 17 | -5 | 29 | 10 | 2 | ·
O=C(c1ccc(Br)cc1)C(CN1CCOCC1)c1ccccc1 (stereo not drawn) | -123 | 98* | -20 | 20 | 51* | 60*
Cc1c(Cl)cccc1NC(=S)NCCCN(C)C | 8 | 2 | 3 | 8 | 46* | -2

Source: PubChem
